LmPK inhibitor: qHTS Assay for Inhibitors of Leishmania Mexicana Pyruvate Kinase (LmPK). AID 1721, 2009. purified LmPK, Kinase-Glo ATP luminescence, 1 h. Q27686. Potency, µM (highest dose often 57.5 µM), without a hit: top-dose activity change, negative = inhibition, most hits filed as inhibitors. hit rate 0.37% among 290,000
Target sequence (Q27686 whole entry, looked up): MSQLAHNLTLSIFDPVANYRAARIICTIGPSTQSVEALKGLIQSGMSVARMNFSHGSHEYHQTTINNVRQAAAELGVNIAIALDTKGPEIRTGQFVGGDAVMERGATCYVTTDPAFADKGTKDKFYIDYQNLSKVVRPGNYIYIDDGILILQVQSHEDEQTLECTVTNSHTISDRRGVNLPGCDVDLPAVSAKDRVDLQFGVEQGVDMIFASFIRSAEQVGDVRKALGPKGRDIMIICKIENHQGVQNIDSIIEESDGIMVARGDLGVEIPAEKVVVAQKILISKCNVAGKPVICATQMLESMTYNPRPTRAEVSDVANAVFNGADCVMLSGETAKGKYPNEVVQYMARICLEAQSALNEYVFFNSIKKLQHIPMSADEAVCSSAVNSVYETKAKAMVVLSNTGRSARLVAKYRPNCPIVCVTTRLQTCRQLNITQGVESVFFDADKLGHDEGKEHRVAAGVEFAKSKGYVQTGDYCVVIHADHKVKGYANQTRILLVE
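qHTS format; LmPK 0.1 nM; substrates PEP 0.5 mM and ADP 0.1 mM. One-hour room-temperature incubation, then coupled luciferase luminescence; 0.5 nM enzyme wells mark activation.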
Giardia FBPA inh: qHTS Assay for Inhibitors of Fructose-1,6-bisphosphate Aldolase from Giardia Lamblia; hit rate 0.71% among 290,000; purified Giardia FBPA; Potency, µM (top dose mostly 59.6 µM), for inactives: at the top dose activity, negative = inhibition, actives largely listed as inhibitors; A8B2U2; note: nearly all actives have a fitted effect of over 55% in size
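40 nM FBPA preincubated 10 min at RT with compound (up to 57.5 uM final), then substrate plus GAPDH/TPI/NAD/arsenate coupling and diaphorase/resazurin added. Fluorescence read after 20 min at RT, 525/598 nm.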
RE007 growth inh: qHTS Assay for Inhibitors of the HIV-1 protein Vpr. S. pombe RE007 Vpr strain, BacTiter-Glo ATP luminescence, 24 h. Potency, µM (titrated, usually from 92.2 µM), for the others: at the top dose activity change, negative = less growth, hits mostly inhibitors. hit rate 0.21% among 360,000; active = well fitted falling curve with a large enough effect; inconclusive = small, poorly fitted or top-dose-only effect; inactive = no such curve, though single readings can be large or run the other way; note: nearly all actives have a fitted effect of over 50% in size
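Fission yeast RE007 carrying one integrated HIV-1 vpr copy, seeded at OD 0.01 in PMG+AL medium with 23 nL pinned compound. Grown 24 h at 30 degrees; viability read by BacTiter-Glo luminescence after 5 min.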
TbPYK inhibitor: qHTS of Trypanosoma Brucei Inhibitors | pyruvate kinase (Trypanosoma brucei), Q57TT1 | TbPYK enzyme, Kinase-Glo Plus ATP luminescence, 45 min | Potency, µM (series often up to 76.8 µM), inactives show at the highest dose activity, negative = inhibition, usual class: inhibitors | hit rate 0.12% among 410,000; note: nearly all actives have a fitted effect of over 50% in size
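Luminescence from Kinase-Glo Plus, added after a 45-minute room-temperature reaction, served as the end-point read-out. The enzyme and substrate were preincubated with compound before ADP (130 uM final) initiated turnover. Concentration-effect curves came from normalized qHTS data.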
The depositor's hits bear a star; ? = inconclusive; . = no result shown; [ ] = another dose, or the depositor's remark. In the library only some 0.95% were active in any assay of this set; here they are far more common. Unless noted, calls come from the whole dose curve; as a rule, active = well fitted curve in the direction sought with a large enough effect; inconclusive = small, poorly fitted or top-dose-only effect, or another doubt; inactive = no such curve, though single readings can be large; an effect the other way counts as inactive or inconclusive. % is set by controls: 0 for no effect and ±100 for the full control effect; potency is the fitted concentration of half-maximal effect.

SMILES	LmPK inhibitor	Giardia FBPA inh	RE007 growth inh	TbPYK inhibitor
O=C(O)c1ccc(NS(=O)(=O)c2ccsc2C(=O)O)c(O)c1	.	-8.0%	.	.
O=C1CC=C2C3CC4N(CCC45c4cc(O)c(O)cc4N1C25)CC3=CCBr (stereo unspecified)	.	.	-5.4%	2.82µM*
O=C1C(C2=C(O)c3ccccc3C2=O)=Nc2ccccc21	17.8µM*	-20.9%	?	?
O=C(CCn1c(=O)oc2ccccc21)N1CCC2(CC1)OCCO2	5.8%	-0.1%	-0.3%	15.8µM*
C/C(=N\NC(=O)c1csc(C)c1C)c1ccco1	14.1µM*	-9.7%	3.3%	-22.9%
COc1cccc(CNS(=O)(=O)c2ccc(S(=O)(=O)N3CCCC3)cc2)c1	?	7.92µM*	18.3%	-2.9%
COc1ccc(C2=C(C)C(N3CCC(C(=O)NCc4ccco4)CC3)=NS2(=O)=O)cc1	.	.	.	-10.0%
N#Cc1ccc(/C=C/C(=O)c2ccco2)cc1	1.5%	-7.2%	17.8µM*	-3.1%
O=C(CCn1c(=O)oc2ccccc21)N1CCOCC1	4.8%	-1.6%	-2.3%	-0.3%
CCOC(=O)c1[nH]c(=S)n(-c2ccccc2)c1C(=O)OCC	.	.	-3.7%	2.51µM*
Cc1ccc(CSc2nc3c([nH]c4ccccc43)c(=O)n2C)cc1	.	.	.	-5.5%
Cc1ccc(-n2c(Cc3ccccc3)n[nH]c2=S)c(C)c1	-12.3%	0.1%	-23.0%	10µM*
CCn1ncc(-c2cc(C(=O)O)no2)c1C	0.6%	3.2%	-2.5%	-2.2%
Cc1ccc2c(c1)c1c(n2C)-c2[nH]ncc2CC1	4.4%	-0.1%	20µM*	-0.4%
CN1\C(=C/C=C/C=C/C=[N+](C)C)C(C)(C)c2ccccc21	10µM*	-16.5%	?	?
Cc1ccc(-c2csc(N3C(=N)SCC3=O)n2)cc1	3.6%	-3.2%	-10.0%	-2.2%
Cc1ccc(-n2nc3c(n2)/C(=N/O)CC/C3=N\O)cc1	14.1µM*	-0.8%	?	-13.5%
CN1C(=O)N(C)C(=O)C2(Cc3c(ccc4ccccc34)N(C)C2)C1=O	2.2%	?	-10.4%	-7.4%
Cc1ccsc1/C=N/Nc1nc2ccccc2[nH]1	14.1µM*	1.9%	-7.9%	-22.1%
S=c1[nH]nc2ccc3ccccc3n12	.	.	-10.2%	7.08µM*
NC(CCc1ccccc1)c1csc(NC(=O)Nc2cccc(C(F)(F)F)c2)n1 (stereo unspecified)	.	.	18.0%	-0.1%
COC(=O)c1ccccc1S(=O)(=O)N1CCc2nc(-c3ccc(OC)cc3C)c3c(c2C1)CO[C@@H](c1ccccc1)C3	-1.8%[11.5 µM]	5.0%[12.9 µM]	.	.
CN1/C(=C\C=O)C(C)(C)c2ccccc21	5.2%	-3.7%	4.1%	-1.8%
CN1CC(C(=O)O)Cc2c1ccc1ccccc21 (stereo unspecified)	-1.0%	9.98µM*	-8.8%	2.2%
N#Cc1c(N)sc(=S)c2c1CCCCC2	-3.3%	10µM*	-3.4%	?
SMILES	LmPK inhibitor	Giardia FBPA inh	RE007 growth inh	TbPYK inhibitor
Nc1nc2[nH]cc(CCc3ccc(C(=O)N[C@@H](CCC(=O)O)C(=O)O)cc3)c2c(=O)[nH]1	.	.	.	0.0%
COC(=O)COc1cc(Br)c(/C=C2/SC(=O)N(CC(=O)N3CCCC3)C2=O)cc1OC	-2.3%	.	4.9%	1.2%
Cc1cccc(C(=O)n2c(=S)nc3cc(C)ccn32)c1	11.2µM*	4.8%	-13.3%	-5.8%
CCOc1ccc(-n2cc(-c3ccc(OC)c(OC)c3)[nH]c2=S)cc1	?	0.2%	2.1%	1.12µM*
Cc1ccc(-n2c(-c3ccco3)n[nH]c2=S)cc1	?	6.4%	6.8%	6.31µM*
CC(C)Oc1ccc(CCc2n[nH]c(=S)n2-c2ccccc2)cc1	14.1µM*	4.1%	7.0%	?
CCOC(=O)CC(=O)CSc1ccc2nnc(-c3ccc(F)cc3)n2n1	2.6%	8.9%	-5.0%	0.8%
CC[N+]1(CC)CCC(=C(c2ccccc2)c2ccccc2)C1C (stereo unspecified)	.	.	.	3.9%
Cc1ccc(O)c(N=Nc2nccs2)c1	.	.	17.8µM*	-20.5%
CN1/C(=C\C=Nc2ccc3ccccc3c2)C(C)(C)c2ccccc21	3.8%	-5.3%	.	.
O=C(Nc1cc(C(F)(F)F)ccc1N1CCCC1)C1CCCO1 (stereo unspecified)	.	.	1.7%	-9.6%
CCOC(=O)c1ccc(N2C(=O)CC(N3CCC(C#N)(c4ccccc4)CC3)C2=O)cc1 (stereo unspecified)	5.9%	-1.6%	22.4µM*	-6.1%
CC(=Nc1ccccc1N)c1c(C)cc(=O)n(O)c1O	.	15.8µM*	.	.
O=C(CSc1nccn1Cc1ccc(F)cc1)NC1CCCCC1	.	.	-3.3%	3.5%
CCC1CC2CC3c4[nH]c5ccc(OC)cc5c4CCN(C2)C13 (stereo unspecified)	.	.	.	-11.4%[157 µM]
Cc1ccc(-n2c(Cn3nc(C(F)(F)F)cc3C)n[nH]c2=S)cc1	-20.7%	-1.4%	4.9%	10µM*
O=C(Nc1ccc(Cl)cc1)C(Cl)C(=O)c1ccccc1 (stereo unspecified)	-1.1%	-2.4%	11.2µM*	?
Cc1ccccc1NC1=C/C(=N\S(=O)(=O)c2ccc(C(=O)O)cc2)c2ccccc2C1=O	0.4%	0.794µM*	?	3.1%
Cc1ccc(Cl)cc1N1CCN(C(=O)Cn2ncn3cccc3c2=O)CC1	4.1%	-2.7%	-13.3%	-3.4%
COC1=C2C[C@@H](C)C[C@H](OC)[C@H](O)[C@@H](C)/C=C(\C)[C@H](OC(N)=O)[C@@H](OC)/C=C\C=C(/C)C(=O)NC(=CC1=O)C2=O	.	3.54µM*	.	.
CCC(=O)N1CCC1(C)C(=O)Nc1ccc(Cl)c(Cl)c1 (stereo unspecified)	.	.	-2.4%	0.8%
CC(=O)Oc1ccccc1N(C(C)=O)S(=O)(=O)c1ccc2ccccc2c1	-7.1%	-1.0%	1.8%	-5.7%
CC(=O)Oc1c(Br)cc(N(C(C)=O)S(=O)(=O)c2ccccc2)c2ccccc12	?	28.2µM*	2.1%	-18.4%
O=C1/C(=C/c2cccnc2)Sc2ccccc21	?	-2.8%	28.2µM*	5.8%
Cc1ccn2c(c1)nc(=S)n2C(=O)c1ccccc1	?	-3.3%	-1.5%	-28.2%
SMILES	LmPK inhibitor	Giardia FBPA inh	RE007 growth inh	TbPYK inhibitor
CCOc1ccc(NC(=O)c2ccc3c(c2)CCN3S(=O)(=O)CC)cc1	.	.	.	3.7%
Cc1ccc(S(=O)(=O)Oc2cccc(/C=N/Nc3ccc(C(=O)O)cc3)c2)cc1	1.3%	17.7µM*	5.4%	-2.3%
O=c1ccc2ccc(O)c(O)c2o1	.	9.98µM*	.	.
O=C(c1ccccc1)c1nnc(-c2ccccc2F)o1	14.1µM*	-0.8%	-23.1%	-25.2%
COc1cc(/C=N/Nc2nn3cnnc3c3ccccc23)ccc1O	7.94µM*	?	-14.6%	-18.1%
CN(Cc1cccnc1)Cc1cn(C)nc1-c1cccc(Cl)c1	5.7%	2.5%	-13.8%	5.5%
N#Cc1c(N)sc2c1CCCCCC2	-0.8%	-18.0%	-9.8%	-16.6%
Cc1nn(CCc2n[nH]c(=S)n2-c2ccc(F)cc2)c(C)c1[N+](=O)[O-]	?	-8.9%	4.9%	10µM*
O=C1c2ccccc2S(=O)(=O)N1CCS(=O)(=O)c1ccc(F)cc1	5.4%	4.9%	6.2%	-0.5%

High-throughput results from PubChem BioAssay.
